In ChEMBL document CHEMBL3988442, “University of Dundee, Small-Polar-MMV Screening Library” (2021):

Key:
[1] = biological target: T1, Aspartate--tRNA(Asp/Asn) ligase (Mycobacterium tuberculosis (strain ATCC 25618 / H37Rv)) (UniProt P9WFW3); test: Assay for Asp RNA synthetase-1 from Mycobacterium tuberculosis; assay type: functional; parameters: scale not given: direction of the effect not stated beside the values; details: 30 µM; note: in the data most compounds retested in dose-response had high values
T1 sequence (whole entry): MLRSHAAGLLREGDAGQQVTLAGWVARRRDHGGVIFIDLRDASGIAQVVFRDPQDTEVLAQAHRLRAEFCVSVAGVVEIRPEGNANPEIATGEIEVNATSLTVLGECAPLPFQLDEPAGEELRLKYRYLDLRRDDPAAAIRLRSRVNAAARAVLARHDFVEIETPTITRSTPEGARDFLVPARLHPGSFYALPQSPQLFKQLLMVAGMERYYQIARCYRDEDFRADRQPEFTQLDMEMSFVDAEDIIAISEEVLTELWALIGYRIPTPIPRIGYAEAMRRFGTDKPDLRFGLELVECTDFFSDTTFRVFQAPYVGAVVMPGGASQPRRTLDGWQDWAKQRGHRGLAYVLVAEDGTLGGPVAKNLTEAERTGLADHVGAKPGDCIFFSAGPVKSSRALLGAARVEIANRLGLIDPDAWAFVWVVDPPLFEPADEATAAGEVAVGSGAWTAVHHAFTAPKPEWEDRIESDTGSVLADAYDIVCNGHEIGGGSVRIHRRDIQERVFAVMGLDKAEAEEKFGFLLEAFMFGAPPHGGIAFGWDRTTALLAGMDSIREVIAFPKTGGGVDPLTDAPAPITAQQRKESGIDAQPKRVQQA

[2] = biological target: Shiga toxin 2 (Escherichia coli O157:H7) (UniProt P09385+P09386); test: E. coli 0.157:H7 Shiga Toxin SOP - stx2 screening assay; assay type: functional; parameters: scale not given: direction of the effect not stated beside the values; details: 30 µM

SMILES	Percent Effect [1]	Percent Effect [2]
O=C(CCc1cnn(-c2ccccc2)c1)N1CCCC(n2cccn2)C1 (centres undefined)	-0.589%	26.2%
COC(C(=O)N1CCN(c2cccc(Cl)c2)C(=O)C1)c1ccccc1 (centres undefined)	0.0112%	-0.212%
Cc1cc(CNC(=O)NC(C)c2ccc(N3CCOCC3)cc2)no1 (centres undefined)	5.56%	-23.6%
CC(C)CC1SCC(=O)Nc2c1cnn2C(C)C (centres undefined)	3.17%	-18.7%
Cc1cc(C)c(CNC(=O)NCC(O)c2cccc(F)c2)c(=O)[nH]1 (centres undefined)	2.36%	28.2%
c1ccc(C2CCN(c3cncc(-n4cccn4)n3)CC2)cc1	-0.999%	-5.12%
CS(=O)(=O)NC[C@]12COC[C@H]1CN(C(=O)c1ccoc1)C2	0.452%	-5.39%
Cc1cnn(CCC(=O)N2CCOC(c3nc(C(C)(C)C)n[nH]3)C2)c1 (centres undefined)	-1.81%	-26.2%
CC(C)NC(=O)[C@@H]1CCO[C@@H]2CCN(c3ncccn3)C[C@H]21	4.69%	-19.4%
CS(=O)(=O)NCc1cn2c(n1)CN(C(=O)c1ccc[nH]1)CC2	1.81%	-6.4%
CC(C)c1n[nH]c(C2CN(C(=O)c3cccc4cn[nH]c34)CCO2)n1 (centres undefined)	7.47%	9.23%
CCn1ccnc1CNCC1CCCN1c1cccnn1 (centres undefined)	-8.36%	6.68%
Cc1ccc(NC(=O)NC(C)C(=O)N2CCS(=O)(=O)CC2)cc1 (centres undefined)	1.19%	12.8%
Cc1cnc(CN(C)C2CCN(Cc3nc4ccccc4n3C)C2)o1 (centres undefined)	-5.16%	-27.3%
N#Cc1ccc(OCCCN2CCc3cncnc3C2)cc1	-3.6%	-20.7%
CCOC(=O)NC(CNC(=O)CCc1ccccn1)CC(C)C (centres undefined)	1.17%	0.307%
CN(CCNC(=O)c1scnc1Cl)c1ccccc1	2.87%	-17.4%
Cc1nccn1Cc1nnc(C2CCCN(Cc3cccnc3)C2)n1C (centres undefined)	-2.79%	4.73%
COc1ccc(Cl)cc1C(=O)N1CCOC2(CNCCOC2)C1 (centres undefined)	-0.926%	11.2%
CNS(=O)(=O)c1cccc(CNc2ccc(C(F)(F)F)nn2)c1	-3.88%	14.2%
COc1ccccc1OC1CCN(Cc2cnc(N(C)C)nc2)CC1	-2.72%	17.9%
Cc1cccc(CN2CCN(Cc3ccccc3)CC(O)C2)n1 (centres undefined)	2.13%	13.4%
Cc1[nH]ccc1C(=O)Nc1cccc(CN2CCC(O)CC2)c1	0.958%	-28.9%
Cc1nnc(NC(=O)CN(C)CC2CCCN2c2cccnn2)s1 (centres undefined)	0.577%	-34.1%
COCc1nc(C(=O)N2CCCC2c2noc(C(C)C)n2)cs1 (centres undefined)	2.63%	-5.18%
Cc1cnn(CC2CCCN2C(=O)c2cc3ccccc3[nH]c2=O)c1 (centres undefined)	-1.15%	22.9%

SMILES	Percent Effect [1]	Percent Effect [2]
Clc1snnc1CN1CCOC(CNc2cccnn2)C1 (centres undefined)	-1.85%	-5.91%
CN(C)C(=O)C1(CCCc2ccncc2)CCCN1 (centres undefined)	-0.998%	11.3%
Cc1ccc(CNC(CN2CCN(C)CC2)c2ccccc2)cc1 (centres undefined)	3.88%	-2.09%
CCN(CC)Cc1ccc(C(=O)N2CCN(CC(C)O)CC2)cc1 (centres undefined)	0.607%	8.97%
CCc1nnc2n1CCN(C(=O)CN(C)Cc1ccccc1)C2	-3.23%	15.9%
CC(C)COC(C)C(=O)NCc1ccc(OC(C)C)nc1 (centres undefined)	1.79%	9.54%
CC(=O)N1CCCN(C(=O)c2cnc3n[nH]c(C)c3c2)CC1	-0.871%	19.4%
Cc1nnc2n1CCN(C(=O)c1cc(Cl)c(Cl)n1C)C2	-1.68%	8.23%
Cc1cc(C2CCCN(CCCS(=O)(=O)c3ccccc3)C2)n[nH]1 (centres undefined)	3.14%	4.75%
CCc1nc(C2CCCN2Cc2nccn2Cc2ccccc2)no1 (centres undefined)	-2.22%	12.2%
CCc1nc(CN(C)C2CCN(CCS(C)(=O)=O)C2)no1 (centres undefined)	3.04%	-32.8%
Cc1cc(C)n(CC2CCCN2C(=O)CCCc2ccccn2)n1 (centres undefined)	-1.59%	31.8%
N#Cc1ccccc1N1CCCN(C(=O)CCc2nccs2)CC1	-8.37%	9.06%
O=C(c1ccc2c(c1)COC2)N1CCC(Nc2cccnn2)CC1	-1.3%	-8.52%
CC(NC(=O)NCC1(N2CCCCC2)CCCCC1)c1nncn1C (centres undefined)	-4.55%	27.5%
O=C(NCC1CC1)C1CN(C(=O)c2cccnc2)CC12CCOCC2 (centres undefined)	-2.58%	-10.2%
Cc1ccccc1Oc1ncccc1CNS(C)(=O)=O	-3.12%	-11.9%
Cc1cnn(C2CCCN(C(=O)c3ccc(N(C)C)nn3)C2)c1 (centres undefined)	-1.49%	-0.265%
CCc1cnc(N2C[C@H]3C[C@H](C(=O)N(C)C)[C@@H](C2)O3)nc1	-1.86%	-0.162%
CS(=O)(=O)NCC1CCCN(C(=O)c2cc3ccccc3o2)C1 (centres undefined)	3.19%	-22%
CSc1ncccc1C(=O)NCc1ccc(CS(=O)(=O)NC(C)C)cc1	4%	6.55%
Cc1cc2c(=O)n3c(nc2s1)CCN(Cc1cnc(C(C)C)nc1)CC3	6.6%	14.8%
CS(=O)(=O)NC1CCN(C(=O)NCCc2ccccc2F)CC1	-3.88%	-19.2%
NC(=O)C1CCN(C(=O)NCc2ccccc2Cn2cncn2)CC1	2.04%	1.76%
CC(C(=O)N1CCN(c2cnccn2)CC1)n1cncn1 (centres undefined)	2.72%	2.13%
COc1ccc(C2CCCN2C(=O)c2csc(NC(C)=O)n2)cc1 (centres undefined)	0.516%	-30.4%

SMILES	Percent Effect [1]	Percent Effect [2]
COc1ccc(OCCc2sc(C3(O)CCCNCC3)nc2C)cc1 (centres undefined)	-5.55%	-52%
Cc1nn(C)c(N(C)C)c1CNC1CCOc2c(F)cccc21 (centres undefined)	-0.433%	30.8%
CN(Cc1ccsc1)C(=O)Nc1ccc(S(C)(=O)=O)nc1	-0.6%	-35.6%
Cc1c(C(=O)NCC(C)C)nnn1-c1cccc2c1CCN(C)C2	0.928%	-7.34%
CCCN(Cc1ccccc1)Cn1nc(C)c2c(C)onc2c1=O	9.28%	6.54%
CCOCC1CN(Cc2ccc(OC)cc2)Cc2nn(C)cc21 (centres undefined)	11.4%	-5.58%
Cc1nn(C)c(N(C)C)c1CNC1CCc2c(F)cccc21 (centres undefined)	-3.35%	33.1%
O=C(NCC1(CO)CC1)c1cccc2ccccc12	-3.45%	-0.178%
CC(C)NC(=O)Nc1ccc(CS(=O)(=O)C(C)(C)C)cc1	0.689%	0.4%
Cc1nc(C)n(C2CCCN(C(=O)COCc3ccccc3)C2)n1 (centres undefined)	-4.95%	-2.76%
Cc1nc(O)c2nnn(C[C@H]3CCCN3C(=O)C(C)(C)C)c2n1	5.78%	-7.47%
COCCn1ccc(NC(=O)Nc2ccc(C(N)=O)c(F)c2)n1	2.25%	-3.67%
CCCc1n[nH]c(C2CN(CCCS(C)(=O)=O)CCO2)n1 (centres undefined)	-3.39%	-21.5%
O=C(c1ccc[nH]1)N1CCC2(CC1)C(=O)Nc1ccccc12	-1.68%	16.7%
Cc1nnc2n1CCN(Cc1ncc(-c3ccc(Cl)cc3)o1)C2	-2.3%	25.1%
Cc1nc(Nc2nnc(C)s2)cc(C2CCCN2C)n1 (centres undefined)	2.4%	-26.6%
COc1ccc(CCC(=O)N2CCCC2Cn2cc(C)cn2)cc1F (centres undefined)	-1.15%	18.7%
Cn1cc(C2COC3(CCN(C(=O)Cn4cccn4)CC3)C2)cn1 (centres undefined)	8.57%	-7.73%
O=C(CCOc1cccc(F)c1)N1CCCC(n2cncn2)C1 (centres undefined)	-2.92%	5.88%
Cn1cc(S(=O)(=O)N2CCCC2CC(=O)c2cccs2)cn1 (centres undefined)	1.01%	-9.63%
Cc1ccc(S(=O)(=O)N2CCc3nc(C4CCNCC4)ncc3C2)cc1	-1.21%	8.71%
Cc1nn(C)c(C)c1CNCc1ccnc(N2CCOCC2)c1	-2.46%	-9.51%
COc1cccc(OC)c1CN1CCC2(CC(Nc3ccncn3)C2)C1 (centres undefined)	3.04%	0.472%
Cc1cc(OCC(=O)N2CCCC(c3ccn[nH]3)C2)no1 (centres undefined)	-5.07%	2.75%
CCn1nnc2c1C(COC)CN(Cc1cccs1)C2 (centres undefined)	-3.5%	5.25%
O=C(CCNCC(F)(F)F)N1CCC(Nc2cccnn2)CC1	2.25%	-14.2%

SMILES	Percent Effect [1]	Percent Effect [2]
COc1ccc(NC(=O)Cn2nc(C)c(C)cc2=O)cc1OC	-0.123%	-13.1%
CC(C)C(C)NC(=O)Nc1ccccc1CN1CCOCC1 (centres undefined)	3.91%	9.92%
O=C(c1cnn2c1OCCC2)N1CCN(C/C=C/c2ccccc2)CC1	3.28%	-6.18%
COCCN1CCC(NC(=O)C2(c3cc(C)cc(C)c3)CC2)CC1	-4.05%	22.9%
CCN1CC2(CC1=O)CN(Cc1ccco1)CCN(C(=O)N(C)C)C2 (centres undefined)	-2.71%	-10.3%
Cc1nc2ccnn2c(C)c1CCC(=O)N1CCC(C(N)=O)CC1	0%	13.3%
COc1cccc(COCC(=O)N2CCCC(c3cc(C)[nH]n3)C2)c1 (centres undefined)	1.92%	28.3%
CSCCCN1CCn2nc(CNC(C)=O)cc2C1	3.05%	-62.7%
CC(C)N(C)C(=O)C1=NOC2(CCN(C(=O)c3ccc(Cl)cc3)C2)C1 (centres undefined)	1.19%	-2.21%
CCOC1CCCN(C(=O)c2cnc3c(cnn3C3CCCC3)c2)C1 (centres undefined)	2.51%	15.6%
Cc1nnc2n1CCN(Cc1csc(CC(=O)N(C)C)n1)C2	2.24%	5.11%
CC(C)CN1C(=O)C2(CCN(Cc3nccs3)C2)c2ccccc21 (centres undefined)	-0.662%	-65.4%
CC(=O)N1CCCN(C(=O)NCCc2ccc(Cl)s2)CC1	-3.04%	-19.8%
CC(O)CN1CCN(C(=O)CN(C)c2ccc(Cl)cn2)CC1 (centres undefined)	0.546%	-10.6%
Fc1cccnc1OC[C@@]12CCO[C@@H]1CCN(CC1CCOCC1)C2	0.353%	1.39%
CCc1cnc(CN(C)C2CCN(CCc3ccccn3)C2)o1 (centres undefined)	0.0557%	-7.08%
COc1c(CNCc2cccc(CN(C)C)c2)c(C)nn1C	-1.85%	13.1%
Cc1cc(CNC(=O)N2CCN(c3nc(C)c(C)s3)CC2)no1	-1.96%	24%
CCCc1c(C(=O)NC2CCCC2)nnn1-c1ccc(OC)cc1	-1.57%	-4.2%
Cc1cnn(CCC(=O)N2CCN(c3ncccc3Cl)CC2)c1	-7%	13.3%
OCCN1CCN(Cc2coc(-c3ccc(Cl)cc3)n2)CC1	4.16%	3.75%
CCn1ccnc1CNCC1CCN(CC(O)c2ccccc2)CC1 (centres undefined)	-3.48%	0.429%
O=C(c1cccc2cccnc12)N1CCCN(c2cccnn2)CC1	-6.72%	3.11%
CC(C)CN(Cc1nc2c(cnn2C)c(=O)[nH]1)C(C)C	-2.77%	0.929%
